# Source: PubChem BioAssay AID504700 (The Scripps Research Institute Molecular Screening Center, 2011)
# Hit rate of the full screen: of about 340,000 compounds, about 270 (0.079%) were called active. The entries come from a sample that favours actives as a whole. A number with no mark means an inactive call.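 Rule for the calls: active = activation above a cutoff set at the mean over all compounds plus 3 SD (cut at about 18% in these data); inactive = the rest.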 Where a SMILES comes first, the peptide text is derived from it.
# Biological target: cAMP-dependent protein kinase catalytic subunit beta (Homo sapiens) + cAMP-dependent protein kinase type II-beta regulatory subunit (Homo sapiens) (UniProt P22694+P31323)
# Experiment: activators of PKA-R2B holoenzyme, primary screen, biochemical, fluorescence polarization, Cy5-IP20, human (AID 504700);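 note: higher means more holoenzyme dissociation and a rise in polarization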
# Details: PKA-R2B holoenzyme dissociation, at 11.4 µM, stronger effect = higher value, 0% DMSO only, 100% 113 µM cGMP, R2B truncated from residue 108, S112A mutant
# cAMP-dependent protein kinase catalytic subunit beta (Homo sapiens) + cAMP-dependent protein kinase type II-beta regulatory subunit (Homo sapiens), sequence (P31323 whole entry, looked up, other chains not shown): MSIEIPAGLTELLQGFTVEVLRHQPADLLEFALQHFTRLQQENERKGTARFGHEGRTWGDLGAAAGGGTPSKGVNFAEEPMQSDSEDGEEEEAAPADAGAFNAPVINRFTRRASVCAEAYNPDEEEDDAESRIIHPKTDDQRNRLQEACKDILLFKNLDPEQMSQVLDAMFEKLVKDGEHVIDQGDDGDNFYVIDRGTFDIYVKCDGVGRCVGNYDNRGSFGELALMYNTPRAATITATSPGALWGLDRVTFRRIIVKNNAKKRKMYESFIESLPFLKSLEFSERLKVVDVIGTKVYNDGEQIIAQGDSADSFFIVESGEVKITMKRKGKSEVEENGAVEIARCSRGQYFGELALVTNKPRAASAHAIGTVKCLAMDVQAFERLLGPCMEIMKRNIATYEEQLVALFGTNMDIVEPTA
row,Compound,activation
1,Cc1cc(C)c2cc(C#N)c(N3CCNCC3)nc2c1,5.23%
2,N#CCCN(C(=O)Nc1ccc(Cl)c(Cl)c1)C1CCCCC1,1.61%
3,COC(=O)C(Cc1c[nH]c2ccccc12)NC(=O)CCNC(=O)c1ccco1 (stereo unspecified),7.88%
4,COc1ccccc1-c1n[nH]nc1C1=CC(=O)CC(C)(C)C1,-8.69%
5,CC(C)C1CCN(C(=O)C2CCC(=O)N(C3CCCCCC3)C2)CC1 (stereo unspecified),-0.9%
6,COC(=O)C[C@H]1C[C@@H]2c3cc(NC(=O)Nc4ccccc4)ccc3O[C@@H]2[C@@H](CO)O1,6.99%
7,Cc1ccccc1NC(=O)Cc1nc(COC(=O)C(C)(C)Oc2ccc(Cl)cc2)cs1,3.15%
8,O=C(CN(C(=O)CCC(=O)Nc1nccs1)c1ccc(F)cc1)NCc1ccc2c(c1)OCO2,18.4% (active)
9,CC1=C(C(=O)N2CCOCC2)CC(CC(=O)NCc2ccco2)C(=O)N1Cc1ccc(F)cc1 (stereo unspecified),-2.68%
10,CCc1c(N=O)c(-c2ccccc2)n(O)[n+]1[O-],-1.7%
11,O[C@H]1C[C@H](c2ccc(Cl)cc2)N(Cc2cccs2)C[C@@H]1n1cc(C2CC2)nn1,-5.34%
12,C=CCOc1ccccc1CNn1c(C)n[nH]c1=S,10.7%
13,Cc1noc(C)c1NC(=O)N(C)C[C@@H]1Oc2cc(Br)ccc2S(=O)(=O)N([C@@H](C)CO)C[C@H]1C,-6.5%
14,COC(=O)C[C@H]1C[C@@H]2c3cc(N(C)C)ccc3O[C@@H]2[C@H](CO)O1,5.15%
15,CNS(=O)(=O)c1ccc2c(c1)[nH]c(=S)n2C,9.72%
16,C[C@@H]1CN([C@@H](C)CO)C(=O)c2cc(Br)cnc2O[C@H]1CN(C)Cc1ccc(-c2ccccc2)cc1,1.42%
17,CN1CCn2cnc(C(=O)NCC(=O)OC(C)(C)C)c2C1=O,6.86%
18,COc1cc2c(=O)n(C)c3ccccc3c2cc1OC,-7.59%
19,Cc1ccc([C@H]2N[C@]3(CCCN(CC4CCCCC4)C3=O)[C@H]3C(=O)N(Cc4ccccc4)C(=O)[C@@H]23)cc1,-3.62%
20,Cc1ccn2c(-c3csc(Nc4ccc(C(=O)O)cc4)n3)c(C)nc2c1,-9.54%
21,COc1ccc([N+](=O)[O-])cc1C1NN=C(c2cccc3ccccc23)S1 (stereo unspecified),20.8% (active)
22,CCOC(=O)c1cc(-c2sc(NC(=O)c3ccccc3)nc2C)n(Cc2ccccc2)n1,-0.16%
23,Cc1ccc(-c2ccc(CN3C(C)C(=O)N(Cc4cn(CCC5OCCCO5)nn4)CCS3(=O)=O)cc2)cc1 (stereo unspecified),-0.73%
24,C[C@@H]1CN([C@@H](C)CO)C(=O)c2cc(NS(C)(=O)=O)ccc2O[C@@H](C)CCCCO[C@H]1CN(C)C(=O)Nc1ccc2c(c1)OCO2,3.71%
25,C[C@H]1CN([C@@H](C)CO)S(=O)(=O)c2ccc(-c3cccc(F)c3)cc2O[C@@H]1CN(C)C,-5.98%
26,COc1ccc(C/C(C)=N/NC(=O)c2ccncc2)cc1,18.7% (active)

row,Compound,activation
1,O=C(COC(=O)c1cncc(Br)c1)Nc1ccc(S(=O)(=O)N2CCOCC2)cc1,-6.43%
2,Cc1c(NC(=O)COC(=O)/C=C/c2cccc(F)c2)c(=O)n(-c2ccccc2)n1C,-14.1%
3,O=C(CNC(=O)c1ccccc1)NCC(=O)OCC(=O)c1ccccc1 (HELM PEPTIDE1{[O=C(c1ccccc1)[*:2]].G.G.[O=C(CO[*:1])c1ccccc1]}$$$$V2.0),22.6% (active)
4,COc1cc(C)c(CN2CCN(C(=O)CCC(=O)c3ccc(C)s3)CC2)cc1OC,-4.23%
5,CNC(=O)C[C@H]1C(=O)N(Cc2ccccc2)C[C@@H]1CSC,-9.1%
6,O=NN(CCCl)C(=O)NCCc1cccc[n+]1[O-],-9.83%
7,CC(C)N=C1CCCC1C(=S)SSC(=S)C1CCCC1=NC(C)C (stereo unspecified),-0.99%
8,COc1ccc([N+](=O)[O-])cc1NC(=O)C(C)OC(=O)C1c2ccccc2Oc2ccccc21 (stereo unspecified),-4.93%
9,Nc1cccc(OCCCCCOc2cccc(N)c2)c1,5.43%
10,Cc1ccc(C(=O)N[C@H](C(=O)N2CCN(c3ncccn3)CC2)C(C)C)cc1,-3.29%
11,S=C(NN=Cc1ccccn1)Nc1ccccn1,12.6%
12,COc1ccc(-c2cnc3c(c2)C(=O)N([C@H](C)CO)C[C@@H](C)[C@H](CN(C)Cc2ccccc2)O3)cc1,5.52%
13,C/C(COc1ccccc1)=N\NC(=O)c1nnn(-c2nonc2N)c1-c1ccc(C)cc1,-17.1%
14,COc1ccc(N(CC(=O)NCc2ccc(F)cc2)C(=O)CCC(=O)Nc2nccs2)cc1,-12.4%
15,Cc1ccc([C@H]2C[C@H](O)[C@@H](n3cc(COC(=O)c4ccccc4)nn3)CN2C(=O)C2CCCCC2)cc1,-12.7%
16,O=C(OCc1cn([C@H]2C[C@H](c3ccccc3)N(C(=O)c3cccs3)C[C@@H]2O)nn1)c1ccccc1,4.15%
17,CCN(CC)C(=O)C1=C(C)N(Cc2ccc(F)cc2)C(=O)C(CC(=O)NCc2cccc3ccccc23)C1 (stereo unspecified),1.37%
18,O=C(C[C@H]1C[C@@H]2c3cc(NC(=O)C4CCC4)ccc3O[C@@H]2[C@H](CO)O1)NC1CCCCC1,-4.88%
19,O=C1OCCC1=COCCCCOC=C1CCOC1=O,3.03%
20,O=C(CCCN1C(=O)c2cccc3cccc(c23)C1=O)N1CCN(Cc2ccc3c(c2)OCO3)CC1,18.8% (active)
21,C[C@@H]1CN([C@@H](C)CO)C(=O)CCCn2cc(nn2)CO[C@H]1CN(C)S(=O)(=O)c1ccc(-n2cccn2)cc1,-4.5%
22,COc1ccccc1C1SCCN1C(=O)c1ccc([N+](=O)[O-])cc1 (stereo unspecified),0.16%
23,CCOC(=O)c1c(C)[nH]c(C)c1C(=O)COC(=O)/C=C/c1cccc([N+](=O)[O-])c1,-7.22%
24,Cc1cc(C)n2nc(C(=O)N3CCN(Cc4ccc5c(c4)OCO5)CC3)nc2n1,-11.3%
25,CC(=O)Nc1c(-c2ccc(C)cc2)nc2ccc(Cl)cn12,-8.99%
